Assay results from PubChem BioAssay AID1159580 (chemical genetic matrix, 2015).
Where “and” joins values, the source holds several entries; their conditions need not be identical. Identical values can stand only once. The whole screen tested about 5,500 compounds, of which about 2,000 (36%) were called active. Roughly 18% stayed inconclusive and do not appear here. Rule as the data show it: active = normalized growth mostly below about 0.91 (no sharp cut-off); inconclusive = no clear call, values can overlap the other calls; inactive = mostly above about 0.92. This is one part of the list.

Experiment: chemical genetic growth profiling, strain panel (AID 1159580);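 also: tested at 20 µM; growth read once vehicle control cultures reached saturation at 30 °C; 1 = growth at the plate median or of vehicle wells; lower values mean less growth of the strain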
Conditions: S. cerevisiae deletion strains, growth OD

Measured: normalized growth

CC1=CC(=O)C(C(C)C)=CC1=O
0.468 (active) and 0.942 (inactive): locus YJL095W, strain BCK1, stronger effect = lower value
active: locus YAL013W, strain DEP1, stronger effect = lower value 0.784 | locus YAL026C, strain drs2, stronger effect = lower value 0.711 | locus YAL030W, strain snc1, stronger effect = lower value 0.914 | locus YBR009C, strain hhf1, stronger effect = lower value 0.488 | locus YBR021W, strain FUR4, stronger effect = lower value 0.827 | locus YCL011C, strain gbp2, stronger effect = lower value 0.375 | locus YCR088W, strain abp1, stronger effect = lower value 0.777 | locus YDL192W, strain arf1, stronger effect = lower value 0.776 | locus YDR101C, strain arx1, stronger effect = lower value 0.87 | locus YDR137W, strain rgp1, stronger effect = lower value 0.665 | locus YDR159W, strain sac3, stronger effect = lower value 0.773 | locus YDR318W, strain mcm21, stronger effect = lower value 0.878 | locus YDR388W, stronger effect = lower value 0.925 | locus YDR392W, strain spt3, stronger effect = lower value 0.455 | locus YDR502C, strain sam2, stronger effect = lower value 0.857 | locus YEL003W, strain gim4, stronger effect = lower value 0.416 | locus YER155C, strain BEM2 (second series), stronger effect = lower value 0.425 | locus YER155C, strain BEM2, stronger effect = lower value 0.871 | locus YER167W, strain BCK2, stronger effect = lower value 0.897 | locus YGL086W, strain mad1, stronger effect = lower value 0.846 | locus YGL227W, strain vid30, stronger effect = lower value 0.217 | locus YGL248W, strain PDE1, stronger effect = lower value 0.849 | locus YGR078C, strain PAC10, stronger effect = lower value 0.547 | locus YGR135W, strain pre9, stronger effect = lower value 0.826 | locus YGR252W, strain gcn5, stronger effect = lower value 0.746 | locus YHR129C, strain ARP1, stronger effect = lower value 0.864 | locus YHR142W, strain chs7, stronger effect = lower value 0.775 | locus YHR200W, strain rpn10, stronger effect = lower value 0.911 | locus YIL066C, strain RNR3, stronger effect = lower value 0.828 | locus YIL125W, strain kgd1, stronger effect = lower value 0.926 | locus YIR030C, strain dcg1, stronger effect = lower value 0.9 | locus YJL129C, strain trk1, stronger effect = lower value 0.65 | locus YJL164C, strain tpk1, stronger effect = lower value 0.785 | locus YJL166W, strain qcr8, stronger effect = lower value 0.415 | locus YJR043C, strain POL32, stronger effect = lower value 0.79
inactive: locus YAL021C, strain ccr4, stronger effect = lower value 0.91 | locus YBL061C, strain skt5, stronger effect = lower value 0.992 | locus YBR023C, strain chs3, stronger effect = lower value 0.997 | locus YBR171W, strain sec66, stronger effect = lower value 0.996 | locus YBR229C, strain ROT2, stronger effect = lower value 0.984 | locus YBR231C, strain swc5, stronger effect = lower value 0.956 | locus YBR279W, strain paf1, stronger effect = lower value 0.98 | locus YCL016C, strain dcc1, stronger effect = lower value 0.984 | locus YCL029C, strain bik1, stronger effect = lower value 0.926 | locus YCL061C, strain MRC1, stronger effect = lower value 0.966 | locus YCL069W, strain vba3, stronger effect = lower value 0.993 | locus YDL005C, strain med2, stronger effect = lower value 0.974 | locus YDL035C, strain GPR1, stronger effect = lower value 0.859 | locus YDL040C, strain nat1, stronger effect = lower value 0.996 | locus YDL074C, strain BRE1, stronger effect = lower value 0.797 | locus YDL101C, strain DUN1, stronger effect = lower value 0.954 | locus YDL185W, strain tfp1, stronger effect = lower value 0.935 | locus YDR001C, strain nth1, stronger effect = lower value 1 | locus YDR069C, strain doa4, stronger effect = lower value 0.988 | locus YDR162C, strain NBP2, stronger effect = lower value 0.858 | locus YDR195W, strain ref2 1.03 | locus YDR297W, strain sur2, stronger effect = lower value 0.989 | locus YDR335W, strain msn5, stronger effect = lower value 0.998 | locus YEL037C, strain rad23, stronger effect = lower value 0.996 | locus YEL061C, strain CIN8 (second series), stronger effect = lower value 0.917 | locus YER015W, strain faa2, stronger effect = lower value 0.989 | locus YER016W, strain bim1, stronger effect = lower value 1.01 | locus YER110C, stronger effect = lower value 0.922 | locus YER111C, strain swi4, stronger effect = lower value 0.994 | locus YFR010W, strain ubp6, stronger effect = lower value 0.93 | locus YGL078C, strain dbp3, stronger effect = lower value 0.932 | locus YGL167C, strain pmr1, stronger effect = lower value 0.996 | locus YGL173C, strain kem1, stronger effect = lower value 0.947 | locus YGL240W, strain doc1, stronger effect = lower value 0.938 | locus YGL253W, strain hxk2, stronger effect = lower value 0.956 | locus YHR013C, strain ard1, stronger effect = lower value 0.995 | locus YHR027C, strain rpn1, stronger effect = lower value 0.996 | locus YHR079C, strain IRE1 (second series), stronger effect = lower value 0.935 | locus YHR079C, strain IRE1, stronger effect = lower value 0.941 | locus YHR094C, strain hxt1, stronger effect = lower value 0.949 | locus YIL073C, strain SPO22, stronger effect = lower value 0.765 | locus YJL092W, strain hpr5, stronger effect = lower value 0.989 | locus YJL095W, strain BCK1 (second series), stronger effect = lower value 0.928 | locus YJL115W, strain asf1, stronger effect = lower value 0.981 | locus YJL134W, strain LCB3, stronger effect = lower value 0.982 | locus YJL154C, strain vps35, stronger effect = lower value 0.989 | locus YJL168C, strain set2, stronger effect = lower value 0.942 | locus YJL187C, strain SWE1 (second series), stronger effect = lower value 0.931 | locus YJL187C, strain SWE1, stronger effect = lower value 0.974
0.556 (active) and 0.951 (inactive): locus YHR030C, strain SLT2, stronger effect = lower value
